Holding throughout (experiment): DAPPL (digital affinity profiling via proximity ligation, sequencing); 10 mM Tris-HCl pH 7.5, 50 mM NaCl, 1 mM DTT, 4% glycerol, room temperature, 30 min; GST-TFs on glutathione beads, 16-mer random dsDNA library, 0.1% formaldehyde crosslink after washing; high values mean tight binding
The target in experiment [1] is T1, FEV (Homo sapiens, UniProt Q99581 1-238).
T1 sequence: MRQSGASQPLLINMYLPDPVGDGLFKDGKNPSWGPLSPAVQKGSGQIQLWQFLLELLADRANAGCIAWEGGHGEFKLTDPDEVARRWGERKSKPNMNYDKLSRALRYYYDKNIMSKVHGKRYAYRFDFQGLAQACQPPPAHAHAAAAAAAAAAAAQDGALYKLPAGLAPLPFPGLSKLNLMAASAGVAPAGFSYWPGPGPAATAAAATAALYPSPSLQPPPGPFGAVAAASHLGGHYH
The following applies: protein: recombinant; tags: N-terminal GST; dsDNA, one strand shown. In short, it runs like this: (§1)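 Yeast served to express human transcription factors as GST fusions, which were then captured on glutathione beads and labelled with DNA barcodes. Pooled with a tag-only sample, they were incubated with 200 nmole of a 16-mer random double-stranded DNA library for 30 min at room temperature in Tris/NaCl/DTT/glycerol buffer, washed, crosslinked with 0.1% formaldehyde, ligated by proximity, amplified by PCR and sequenced. Dividing each hexamer's read frequency for a factor by its frequency for the tag-only sample gives the binding signal.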

Experiment [2] addresses ETV5 (Homo sapiens, UniProt P41161 1-510). The following applies: protein: recombinant; tags: N-terminal GST; dsDNA, one strand shown. The method, boiled down: as §1
For experiment [3], the target named is HSF1 (Homo sapiens, UniProt Q00613 1-529). The following applies: protein: recombinant; tags: N-terminal GST; chain copies: 3; dsDNA, one strand shown. In short, it runs like this:
as §1

The target in experiment [4] is T2, SPIC (Homo sapiens, UniProt Q8N5J4 1-248).
T2 sequence: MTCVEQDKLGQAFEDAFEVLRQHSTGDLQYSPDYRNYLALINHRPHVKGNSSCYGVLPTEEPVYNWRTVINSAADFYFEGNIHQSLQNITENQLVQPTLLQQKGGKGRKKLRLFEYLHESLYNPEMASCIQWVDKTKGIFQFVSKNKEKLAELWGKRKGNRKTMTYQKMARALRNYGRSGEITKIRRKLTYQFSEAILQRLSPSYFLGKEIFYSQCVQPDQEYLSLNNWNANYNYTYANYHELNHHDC
The following applies: protein: recombinant; tags: N-terminal GST; dsDNA, one strand shown. In short, it runs like this:
as §1

The target in experiment [5] is ELF4 (Homo sapiens, UniProt Q99607 1-663). The following applies: protein: recombinant; tags: N-terminal GST; dsDNA, one strand shown. The method, boiled down: as §1
The target of experiment [6] is T3, ELK4 (Homo sapiens, UniProt P28324-2 1-405).
T3 sequence: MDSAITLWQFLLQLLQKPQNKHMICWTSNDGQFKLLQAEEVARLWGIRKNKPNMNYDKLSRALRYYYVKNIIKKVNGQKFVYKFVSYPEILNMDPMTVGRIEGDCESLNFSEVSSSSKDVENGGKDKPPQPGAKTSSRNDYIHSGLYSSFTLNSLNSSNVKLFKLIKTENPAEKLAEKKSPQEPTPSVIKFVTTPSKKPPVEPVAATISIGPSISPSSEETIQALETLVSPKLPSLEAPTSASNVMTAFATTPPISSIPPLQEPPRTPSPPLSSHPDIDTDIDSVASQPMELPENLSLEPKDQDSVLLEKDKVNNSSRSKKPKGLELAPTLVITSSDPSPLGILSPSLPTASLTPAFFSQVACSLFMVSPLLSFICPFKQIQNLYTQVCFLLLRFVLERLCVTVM
The note with it: protein: recombinant; tags: N-terminal GST; dsDNA, one strand shown. In short, it runs like this: as §1

Experiment [7] has as its target T4, ETV2 (Homo sapiens, UniProt O00321 1-342).
T4 sequence: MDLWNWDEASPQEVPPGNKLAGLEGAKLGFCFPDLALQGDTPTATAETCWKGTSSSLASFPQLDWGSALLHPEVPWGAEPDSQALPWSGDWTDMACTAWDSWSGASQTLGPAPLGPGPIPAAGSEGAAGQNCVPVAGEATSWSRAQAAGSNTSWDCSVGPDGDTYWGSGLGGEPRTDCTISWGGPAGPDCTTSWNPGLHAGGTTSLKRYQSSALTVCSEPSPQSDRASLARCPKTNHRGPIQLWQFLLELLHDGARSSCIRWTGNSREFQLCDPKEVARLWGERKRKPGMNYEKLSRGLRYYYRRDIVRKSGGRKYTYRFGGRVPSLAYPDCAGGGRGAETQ
The note with it: protein: recombinant; tags: N-terminal GST; dsDNA, one strand shown. The method, boiled down:
as §1

For experiment [8], the target named is T5, ELF3 (Homo sapiens, UniProt P78545 1-371).
T5 sequence: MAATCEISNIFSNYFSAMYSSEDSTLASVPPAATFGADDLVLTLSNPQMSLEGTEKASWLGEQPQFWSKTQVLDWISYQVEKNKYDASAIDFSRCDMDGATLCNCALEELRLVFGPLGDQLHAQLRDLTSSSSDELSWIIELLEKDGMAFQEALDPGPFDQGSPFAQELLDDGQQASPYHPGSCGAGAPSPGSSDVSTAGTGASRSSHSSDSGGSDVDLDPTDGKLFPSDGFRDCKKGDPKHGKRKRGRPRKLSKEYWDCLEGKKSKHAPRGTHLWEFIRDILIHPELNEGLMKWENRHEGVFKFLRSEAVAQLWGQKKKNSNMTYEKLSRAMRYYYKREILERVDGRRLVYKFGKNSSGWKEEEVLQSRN
The following applies: protein: recombinant; tags: N-terminal GST; dsDNA, one strand shown. In short, it runs like this:
as §1

Experiment [9] addresses CRX (Homo sapiens, UniProt O43186 1-299). The note with it: protein: recombinant; tags: N-terminal GST; dsDNA, one strand shown. In short, it runs like this: as §1
The target in experiment [10] is ETV1 (Homo sapiens, UniProt P50549 1-477). The following applies: protein: recombinant; tags: N-terminal GST; dsDNA, one strand shown. In short, it runs like this: as §1
The target in experiment [11] is T6, ERF (Homo sapiens, UniProt P50548 1-548).
T6 sequence: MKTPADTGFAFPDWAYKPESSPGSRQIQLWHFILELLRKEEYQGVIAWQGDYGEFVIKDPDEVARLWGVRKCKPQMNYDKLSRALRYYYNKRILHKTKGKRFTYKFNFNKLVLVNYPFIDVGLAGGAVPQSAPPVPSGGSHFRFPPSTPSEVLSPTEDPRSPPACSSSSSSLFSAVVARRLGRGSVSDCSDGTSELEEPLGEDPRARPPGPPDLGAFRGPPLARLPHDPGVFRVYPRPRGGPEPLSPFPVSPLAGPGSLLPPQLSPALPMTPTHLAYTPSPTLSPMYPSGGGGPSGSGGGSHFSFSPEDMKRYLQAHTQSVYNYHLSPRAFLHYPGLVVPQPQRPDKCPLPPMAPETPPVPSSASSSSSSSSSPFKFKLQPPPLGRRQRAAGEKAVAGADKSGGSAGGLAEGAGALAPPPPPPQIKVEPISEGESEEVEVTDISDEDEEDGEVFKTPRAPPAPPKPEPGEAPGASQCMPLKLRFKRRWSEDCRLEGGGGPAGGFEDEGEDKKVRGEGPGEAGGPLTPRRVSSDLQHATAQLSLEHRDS
The following applies: protein: recombinant; tags: N-terminal GST; dsDNA, one strand shown. The method, boiled down:
as §1

For experiment [12], the target named is T7, ETV3L (Homo sapiens, UniProt Q6ZN32 1-361).
T7 sequence: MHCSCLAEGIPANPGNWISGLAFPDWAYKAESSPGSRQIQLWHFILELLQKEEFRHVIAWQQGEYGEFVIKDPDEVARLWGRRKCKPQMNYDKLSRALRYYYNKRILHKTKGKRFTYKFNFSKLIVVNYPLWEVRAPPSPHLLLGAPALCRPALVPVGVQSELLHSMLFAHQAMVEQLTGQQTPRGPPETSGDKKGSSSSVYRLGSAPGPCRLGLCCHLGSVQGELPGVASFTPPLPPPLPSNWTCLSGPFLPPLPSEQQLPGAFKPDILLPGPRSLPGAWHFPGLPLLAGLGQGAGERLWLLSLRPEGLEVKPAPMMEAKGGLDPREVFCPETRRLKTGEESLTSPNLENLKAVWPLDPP
The note with it: protein: recombinant; tags: N-terminal GST; dsDNA, one strand shown. The method, boiled down:
as §1

The target in experiment [13] is T8, ETS2 (Homo sapiens, UniProt P15036 1-469).
T8 sequence: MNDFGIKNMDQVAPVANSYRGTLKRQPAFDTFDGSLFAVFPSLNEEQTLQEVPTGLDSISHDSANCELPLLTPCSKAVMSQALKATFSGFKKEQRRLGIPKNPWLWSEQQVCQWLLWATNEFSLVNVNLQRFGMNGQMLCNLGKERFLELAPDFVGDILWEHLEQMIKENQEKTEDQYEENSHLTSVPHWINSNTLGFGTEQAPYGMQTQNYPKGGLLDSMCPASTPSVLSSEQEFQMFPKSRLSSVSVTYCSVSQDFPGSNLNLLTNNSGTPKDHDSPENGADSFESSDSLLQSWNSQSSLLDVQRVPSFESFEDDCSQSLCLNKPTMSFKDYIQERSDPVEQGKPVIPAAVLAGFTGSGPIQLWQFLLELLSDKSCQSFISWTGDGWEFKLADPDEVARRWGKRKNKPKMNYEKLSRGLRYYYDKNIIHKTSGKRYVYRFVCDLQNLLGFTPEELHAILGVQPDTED
The following applies: protein: recombinant; tags: N-terminal GST; dsDNA, one strand shown. In short, it runs like this:
as §1

Experiment [14] concerns the target T9, SPDEF (Homo sapiens, UniProt O95238 1-335).
T9 sequence: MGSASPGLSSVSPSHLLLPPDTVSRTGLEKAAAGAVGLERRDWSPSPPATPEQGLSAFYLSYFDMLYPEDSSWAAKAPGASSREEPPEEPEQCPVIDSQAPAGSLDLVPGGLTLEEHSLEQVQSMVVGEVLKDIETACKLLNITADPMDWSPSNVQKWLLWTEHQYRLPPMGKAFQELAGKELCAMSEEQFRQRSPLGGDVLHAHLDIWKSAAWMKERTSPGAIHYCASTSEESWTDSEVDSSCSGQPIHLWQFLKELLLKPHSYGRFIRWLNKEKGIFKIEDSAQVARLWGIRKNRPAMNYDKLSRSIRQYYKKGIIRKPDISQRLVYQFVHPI
The following applies: protein: recombinant; tags: N-terminal GST; dsDNA, one strand shown. In short, it runs like this: as §1

Experiment [15] addresses T10, ETV7 (Homo sapiens, UniProt Q9Y603 1-341).
T10 sequence: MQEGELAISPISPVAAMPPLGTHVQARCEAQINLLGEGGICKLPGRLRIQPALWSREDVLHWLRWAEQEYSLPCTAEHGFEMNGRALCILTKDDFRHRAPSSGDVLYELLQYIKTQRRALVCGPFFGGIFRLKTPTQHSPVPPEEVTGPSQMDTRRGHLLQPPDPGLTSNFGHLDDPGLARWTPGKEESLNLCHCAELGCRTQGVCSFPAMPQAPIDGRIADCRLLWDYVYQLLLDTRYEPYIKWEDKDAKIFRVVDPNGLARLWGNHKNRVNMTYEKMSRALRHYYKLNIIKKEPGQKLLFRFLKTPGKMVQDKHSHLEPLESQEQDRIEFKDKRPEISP
The following applies: protein: recombinant; tags: N-terminal GST; dsDNA, one strand shown. In short, it runs like this:
as §1

Experiment [16] addresses T11, ELF5 (Homo sapiens, UniProt Q9UKW6-2 1-255).
T11 sequence: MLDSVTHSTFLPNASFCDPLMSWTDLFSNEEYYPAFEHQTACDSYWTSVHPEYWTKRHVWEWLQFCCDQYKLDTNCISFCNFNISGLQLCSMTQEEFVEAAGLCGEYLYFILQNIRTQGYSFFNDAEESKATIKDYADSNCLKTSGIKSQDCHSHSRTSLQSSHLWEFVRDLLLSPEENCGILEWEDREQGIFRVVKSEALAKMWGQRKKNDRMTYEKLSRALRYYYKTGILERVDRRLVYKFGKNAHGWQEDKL
The following applies: protein: recombinant; tags: N-terminal GST; dsDNA, one strand shown. The method, boiled down: as §1

Experiment [17] addresses T12, ETV3 (Homo sapiens, UniProt P41162-2 1-143).
T12 sequence: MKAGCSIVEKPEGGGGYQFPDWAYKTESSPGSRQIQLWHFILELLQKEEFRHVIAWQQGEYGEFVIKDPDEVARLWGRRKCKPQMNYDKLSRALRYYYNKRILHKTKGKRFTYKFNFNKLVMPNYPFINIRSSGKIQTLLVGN
The note with it: protein: recombinant; tags: N-terminal GST; dsDNA, one strand shown. The method, boiled down: as §1

Experiment [18] concerns the target ETV6 (Homo sapiens, UniProt P41212 1-452). The following applies: protein: recombinant; tags: N-terminal GST; dsDNA, one strand shown. In short, it runs like this:
as §1

Sequence of ETV1 (P50549 whole entry): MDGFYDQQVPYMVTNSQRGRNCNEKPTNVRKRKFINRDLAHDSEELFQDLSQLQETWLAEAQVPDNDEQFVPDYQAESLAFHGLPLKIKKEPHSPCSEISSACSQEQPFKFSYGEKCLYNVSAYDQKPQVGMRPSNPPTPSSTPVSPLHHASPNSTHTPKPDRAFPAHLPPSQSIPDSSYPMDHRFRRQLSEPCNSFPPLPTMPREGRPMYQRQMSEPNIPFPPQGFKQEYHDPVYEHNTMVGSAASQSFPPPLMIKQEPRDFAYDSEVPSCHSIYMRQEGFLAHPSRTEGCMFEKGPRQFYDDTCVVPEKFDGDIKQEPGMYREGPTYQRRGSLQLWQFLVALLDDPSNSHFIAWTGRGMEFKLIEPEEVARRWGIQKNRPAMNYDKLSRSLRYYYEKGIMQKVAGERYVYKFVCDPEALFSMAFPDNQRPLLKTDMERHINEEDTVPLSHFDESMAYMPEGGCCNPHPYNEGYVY
Sequence of ETV5 (P41161 whole entry): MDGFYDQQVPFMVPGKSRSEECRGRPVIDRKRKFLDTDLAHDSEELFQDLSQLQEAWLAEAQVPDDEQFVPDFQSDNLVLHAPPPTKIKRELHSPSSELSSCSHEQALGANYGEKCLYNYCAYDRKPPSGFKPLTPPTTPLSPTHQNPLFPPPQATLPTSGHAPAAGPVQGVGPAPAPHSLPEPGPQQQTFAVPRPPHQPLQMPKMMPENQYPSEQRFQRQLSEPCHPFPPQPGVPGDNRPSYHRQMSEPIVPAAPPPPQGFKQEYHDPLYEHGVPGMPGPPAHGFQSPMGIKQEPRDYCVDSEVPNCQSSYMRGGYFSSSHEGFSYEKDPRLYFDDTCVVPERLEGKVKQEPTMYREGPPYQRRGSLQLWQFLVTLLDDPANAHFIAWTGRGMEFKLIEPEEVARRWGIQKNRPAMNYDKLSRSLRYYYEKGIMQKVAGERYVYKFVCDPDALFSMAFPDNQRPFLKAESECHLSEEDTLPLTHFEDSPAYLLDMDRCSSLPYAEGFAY
Sequence of HSF1 (Q00613 whole entry): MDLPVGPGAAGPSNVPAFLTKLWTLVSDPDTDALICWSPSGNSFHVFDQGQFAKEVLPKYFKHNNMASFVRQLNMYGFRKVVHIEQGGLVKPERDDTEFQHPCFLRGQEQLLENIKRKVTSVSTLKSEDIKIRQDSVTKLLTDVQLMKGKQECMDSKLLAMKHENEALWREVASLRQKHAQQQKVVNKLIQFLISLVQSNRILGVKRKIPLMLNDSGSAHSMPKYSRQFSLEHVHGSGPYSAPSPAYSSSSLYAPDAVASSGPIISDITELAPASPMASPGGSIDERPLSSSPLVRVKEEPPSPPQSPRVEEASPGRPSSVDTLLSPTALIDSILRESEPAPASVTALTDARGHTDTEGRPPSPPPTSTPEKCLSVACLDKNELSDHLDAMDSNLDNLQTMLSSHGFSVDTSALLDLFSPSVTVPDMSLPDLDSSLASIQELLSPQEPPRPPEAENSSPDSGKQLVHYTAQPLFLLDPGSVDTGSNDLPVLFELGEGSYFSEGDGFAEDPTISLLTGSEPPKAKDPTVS
Sequence of ELF4 (Q99607 whole entry): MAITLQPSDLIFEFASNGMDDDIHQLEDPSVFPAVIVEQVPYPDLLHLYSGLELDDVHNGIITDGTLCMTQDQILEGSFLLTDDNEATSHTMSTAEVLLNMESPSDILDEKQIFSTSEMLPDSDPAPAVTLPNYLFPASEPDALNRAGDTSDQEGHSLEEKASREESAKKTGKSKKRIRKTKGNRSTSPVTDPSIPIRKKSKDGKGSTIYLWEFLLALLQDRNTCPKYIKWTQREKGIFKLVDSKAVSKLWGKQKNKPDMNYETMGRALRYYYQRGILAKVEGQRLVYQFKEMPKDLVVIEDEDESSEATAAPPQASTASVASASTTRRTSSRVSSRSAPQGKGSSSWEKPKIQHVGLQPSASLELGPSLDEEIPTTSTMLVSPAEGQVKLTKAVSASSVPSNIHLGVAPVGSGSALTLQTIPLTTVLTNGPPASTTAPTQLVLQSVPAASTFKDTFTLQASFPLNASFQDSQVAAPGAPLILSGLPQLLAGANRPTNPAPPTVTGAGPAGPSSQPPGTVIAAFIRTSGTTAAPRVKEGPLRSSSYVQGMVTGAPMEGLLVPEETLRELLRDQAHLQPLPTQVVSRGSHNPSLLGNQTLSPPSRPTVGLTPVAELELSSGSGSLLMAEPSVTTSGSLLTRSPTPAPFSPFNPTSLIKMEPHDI
Sequence of ETV6 (P41212 whole entry): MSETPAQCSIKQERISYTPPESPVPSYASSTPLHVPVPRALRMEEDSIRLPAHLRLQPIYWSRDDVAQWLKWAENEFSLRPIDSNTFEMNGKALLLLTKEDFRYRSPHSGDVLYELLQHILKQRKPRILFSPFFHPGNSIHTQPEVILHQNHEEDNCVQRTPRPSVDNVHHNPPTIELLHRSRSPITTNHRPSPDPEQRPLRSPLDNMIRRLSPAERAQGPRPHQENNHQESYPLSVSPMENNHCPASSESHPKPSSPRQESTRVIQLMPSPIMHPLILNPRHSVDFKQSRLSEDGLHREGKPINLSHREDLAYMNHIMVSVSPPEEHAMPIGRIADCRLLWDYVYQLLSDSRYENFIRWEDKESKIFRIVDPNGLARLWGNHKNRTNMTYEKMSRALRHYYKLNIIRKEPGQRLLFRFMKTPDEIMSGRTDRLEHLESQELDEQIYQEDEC
Sequence of CRX (O43186 whole entry): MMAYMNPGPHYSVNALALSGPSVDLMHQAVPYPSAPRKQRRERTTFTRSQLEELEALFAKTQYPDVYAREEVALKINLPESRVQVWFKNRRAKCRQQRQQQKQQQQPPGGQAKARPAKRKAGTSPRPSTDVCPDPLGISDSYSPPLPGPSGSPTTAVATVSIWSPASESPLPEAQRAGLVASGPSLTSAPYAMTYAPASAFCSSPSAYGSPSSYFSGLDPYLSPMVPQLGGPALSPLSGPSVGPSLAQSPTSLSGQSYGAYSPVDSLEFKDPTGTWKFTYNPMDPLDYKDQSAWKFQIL

Turning to AATCTC, the binding signal in experiment [1] is 1.23 fold enrichment (6-mer frequency, TF over GST control); in experiment [2], 1.37 fold enrichment (6-mer frequency, TF over GST control); in [3], 2.13 fold enrichment (6-mer frequency, TF over GST control); in experiment [4], 1.13 fold enrichment (6-mer frequency, TF over GST control); in experiment [5] it was 1.25 fold enrichment (6-mer frequency, TF over GST control); in [6], 1.22 fold enrichment (6-mer frequency, TF over GST control). Besides, the binding signal is 1.26 fold enrichment (6-mer frequency, TF over GST control) in experiment [7]; 1.27 fold enrichment (6-mer frequency, TF over GST control) in [8]; 2.5 fold enrichment (6-mer frequency, TF over GST control) in experiment [9]; 1.34 fold enrichment (6-mer frequency, TF over GST control) in [10]; 1.27 fold enrichment (6-mer frequency, TF over GST control) in experiment [11]; 1.15 fold enrichment (6-mer frequency, TF over GST control) in experiment [12]. Further, the binding signal in experiment [13] is 1.19 fold enrichment (6-mer frequency, TF over GST control); in [14], 1.14 fold enrichment (6-mer frequency, TF over GST control); in [15] it was 1.2 fold enrichment (6-mer frequency, TF over GST control); in experiment [16], 1.29 fold enrichment (6-mer frequency, TF over GST control); in experiment [17] it was 1.2 fold enrichment (6-mer frequency, TF over GST control); in experiment [18] it was 1.26 fold enrichment (6-mer frequency, TF over GST control).

The values are drawn from PMC7862700, “An all-to-all approach to the identification of sequence-specific readers for epigenetic DNA modifications on cytosine”.
